Lassa entry inh – inhibitors of Lassa virus binding or cell entry; Lassa virus pseudotype entry inhibition, cell reporter; 300,000 tested, 1.2% active; Potency, µM (top dose mostly 37.9 µM), inactives show top-dose activity change, negative = inhibition, most hits filed as inhibitors; AID 540256; calls by dose curve; tested in HEK293 cells; note: potency is the fitted concentration of half-maximal effect; nearly all actives have a fitted effect of over 50% in size
Marburg entry inh – blocks Marburg virus binding to or entry into cells | Marburg virus pseudotyped entry inhibition, cell reporter | Potency, µM (series often up to 37.8 µM), inactives show top-dose activity change, negative = inhibition, hits mostly inhibitors | 300,000 tested, 1.8% active | AID 540276; calls by dose curve; tested in HEK293 cells; note: potency is the fitted concentration of half-maximal effect
HCV inh – blocks hepatitis C virus. Huh7.5.1 HCVcc-Cre infection, luciferase reporter, 44 h. Potency, µM (top dose mostly 41.8 µM), for inactives: top-dose activity change, negative = inhibition, usual class: inhibitors. 340,000 tested, 3.4% active. AID 651820; active = well fitted inhibition curve with a large enough effect; inconclusive = small, poorly fitted or top-dose-only effect, or another doubt; inactive = no such curve, though single readings can be large or run the other way; note: potency is the fitted concentration of half-maximal effect
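Infectious HCV cell culture screen: compound-treated cells (1,000/well, pre-plated 4 h) are infected with HCVcc-Cre at roughly 0.5 moi and grown 44 h. Infection is quantified by luciferase signal after 15 min substrate incubation at room temperature.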
HCMV inh – inhibitors of human cytomegalovirus. HFF cells, HCMV-luciferase reporter, 72 h; stronger effect = lower value. activity change, negative = inhibition, % at 57.5 µM. 410,000 tested, 4.5% active. AID 1259415; in the data active = activity change below about -60%; inconclusive = no clear call, values can overlap the other calls; inactive = above about -39%
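Steps: HFFs plated, 16 h 37C; compounds added; HCMV-luciferase added to MOI 1 PFU/cell; 72 h 37C; OneGlo reagent, 5 min room temperature; luminescence read, normalized to controls.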
FMDV inh – antivirals against foot and mouth disease virus; Potency, µM (highest dose often 57.9 µM), inactives show at the top dose activity change, negative = inhibition, usual class: inhibitors; AID 1159524; 410,000 tested, 1.2% active; FMDV antiviral cell-based qHTS; calls by dose curve; tested in HEK293T cells; note: read-out not given here; potency is the fitted concentration of half-maximal effect; nearly all actives have a fitted effect of over 45% in size
Numbers without * were called inactive; ? = inconclusive; . = not tested or not shown; ! = repeats disagree; [ ] = dose if it differs, or a comment. Compounds with a hit are over-represented: about 7.9% of the library has one in this group of screens. % is set by controls: 0 for no effect and ±100 for the full control effect.

SMILES | Lassa entry inh | Marburg entry inh | HCV inh | HCMV inh | FMDV inh
CC(=O)c1c(C)[nH]c(C(=O)CSc2nc3ccccc3c(=O)n2CCCN2CCOCC2)c1C | -3.4% | 20.6µM* | 0.0% | 23.9 | -16.9%
C=CC(=O)Nc1ccc(Nc2nc(NC3CCC(N(C)C)CC3)nc3c2ncn3C(C)C)cc1 (configuration not stated) | . | . | 1.26µM* | . | -46.7%
COc1ccc(C(C)=O)cc1COC(=O)c1ccc2c(c1)OCCO2 | . | . | 11.2µM* | -15.3 | -15.8%
CC(C)=CC(=O)Nc1ccccc1C(N)=O | 15.9% | 6.1% | 11.0% | -74.1* | 13.4%
CNC(=S)NNC(=O)c1sccc1OCc1ccc(Cl)cc1Cl | ? | -7.2% | -0.5% | 7.9 | -12.3%
O=C(/C=C/c1ccc(Br)cc1)c1ccc(NC(=O)c2ccco2)cc1 | -5.3% | ? | ? | -29.5 | 4.2%
CCc1sc(NC(C)=O)nc1-c1ccccc1 | . | . | 2.8% | 22.9 | 0.4%
CSc1nc2c(c(=O)[nH]c(=O)n2C)n1Cc1ccc(Cl)cc1 | -0.2% | -4.6% | 25.1µM* | 19.2 | -12.6%
Cc1ccc(C)n1C1C(=O)N(C)c2ccccc21 (configuration not stated) | . | . | . | 0.2 | .
O=C(c1cccs1)N1C[C@@H](O)[C@@H](n2cc(-c3ccc(F)cc3)nn2)C[C@@H]1c1ccc(Cl)cc1 | -13.0%[46.1 µM] | . | . | . | .
CCOc1cc(NS(=O)(=O)c2ccccc2)c(OCC)cc1NC(=O)c1ccco1 | -6.0% | -14.4% | -7.3% | -100.6* | -15.3%
COc1ccc(N2CC(C(=O)NCc3n[nH]c(=O)c4ccccc34)CC2=O)cc1 (configuration not stated) | 13.7% | 11.1% | -6.6% | 9.9 | -5.0%
CCc1sc(NC(=O)C(C)C)nc1-c1ccccc1 | ? | 1.8%[46.1 µM] | -5.6% | -78.0* | -13.5%
Cc1ccc(C(=O)NCCN2CCC(n3c(=O)[nH]c4ccccc43)CC2)cc1F | . | . | . | -21.6 | -20.1%
CCOc1ccc(OCC)c(NC(=O)CN2CCN(c3cccc(C)c3)C(C)C2)c1 (configuration not stated) | ? | ? | 8.91µM* | -6.6 | ?
NC1=NC(=Nc2ccccc2)c2ccccc21 | 13µM* | ? | 1.5% | 28.8 | ?
CCOC(=O)N/N=C1\C[C@@H](O)[C@@H](O)[C@@H]2[C@@H]3C(=O)N(Cc4ccccc4)C(=O)[C@@H]3CC[C@H]12 | . | 24.9%[14.2 µM] | . | . | .
N#C/C(N=Nc1ccccc1O)=N\Nc1ccccc1O | . | . | 11.2µM* | -99.4* | ?
Cc1ccccc1C(=O)N1CCC(C(=O)Nc2nc3ccc(F)cc3s2)CC1 | -9.1% | -4.3% | ? | 6.3 | ?
C=CCn1c(SCC(=O)N2CCOCC2)nc2scc(-c3ccco3)c2c1=O | 10.3µM* | -13.4% | ? | . | -15.1%
NC(=O)COC(=O)c1cccnc1Nc1ccccc1F | 19.4% | 16.5%[46.1 µM] | 4.5% | -70.7* | 14.3%
COc1ccc(NS(=O)(=O)c2ccc(N3CCCCC3)c(NC(=O)C(C)NC(N)=O)c2)cc1 (configuration not stated) | -9.4% | -3.7% | ? | -28.2 | 19.2%
COc1ccc(/C=C/C(=O)c2ccc([N+](=O)[O-])o2)cc1OC | . | . | 5.62µM* | -103.6* | 35.5µM*
CC1=C(C(=O)N(C)C)CC(CC(=O)NC(c2ccccc2)c2ccccc2)C(=O)N1Cc1ccc(F)cc1 (configuration not stated) | . | . | . | 1.6 | -17.4%
CC(C)CN(C(=O)CN1CCOCC1)c1c(N)n(CC(C)C)c(=O)[nH]c1=O | 5.3% | -23.2% | 3.8% | -72.3* | -22.1%
SMILES | Lassa entry inh | Marburg entry inh | HCV inh | HCMV inh | FMDV inh
CC(=O)c1cn(Cc2ccccc2C#N)c2ccccc12 | 3.55µM* | ? | 2.51µM* | -65.2* | ?
CC1=C(C(=O)OC2CCCCCCC2)C(c2cccc(O)c2)NC(=O)N1 (configuration not stated) | 1.83µM* | ? | 8.6% | 43.2 | ?
COc1ccc(/C=C/C(=O)Nc2nc3n(n2)C(c2ccccc2)C=C(c2ccccc2)N3)cc1 (configuration not stated) | -12.6%[46.1 µM] | ? | . | -7.8 | -12.5%
COc1ccc(S(=O)(=O)Oc2ccc(C(=S)N3CCOCC3)cc2OC)cc1 | -20.7% | ? | ? | -16.2 | ?
O=C(Nc1ccccc1N1CCOCC1)c1cccc(F)c1 | . | 0.9%[46.1 µM] | ? | 9.1 | 1.0%
COc1cccc(CNC(=O)C2CCC(CNc3nc(=S)[nH]c4ccccc34)CC2)c1 (configuration not stated) | . | -6.8%[46.1 µM] | 2µM* | 14.4 | -10.6%
NNc1nnc2c3cc(F)ccc3n(CCc3ccccc3)c2n1 | ? | 10µM* | ? | -93.7* | -9.6%
O=C(CSc1nnc(-c2cccs2)o1)Oc1ccccc1Cl | -1.9%[46.1 µM] | ? | . | 44.9 | -12.0%
CN(C)C(=O)c1ccc(Nc2nc(-c3cccs3)nc3ccccc23)cc1 | ? | ? | 2.82µM* | ? | -9.1%
O=C(CN1CCCCC1)N1c2ccccc2Oc2ccccc21 | 8.4% | -26.5% | -3.6% | -3.2 | -12.0%
COc1ccc(NS(=O)(=O)c2ccc(N3CCOCC3)c(NC(=O)c3ccco3)c2)cc1 | ? | -7.6%[46.1 µM] | -27.3% | -22.0 | 64.9%
CC(=O)N1CCOc2ccc(S(=O)(=O)NC[C@H]3O[C@@H](n4cnc5c(N)ncnc54)[C@H](O)[C@@H]3O)cc21 | . | . | -1.0% | 15.5 | -16.9%
c1cncc(OC2CCN(Cc3ccc4c(c3)CN(Cc3ccc5c(c3)OCCO5)CCO4)CC2)c1 | . | . | . | . | -19.4%
O=C(c1cccc(F)c1F)N1CCOc2ccc(CN3CCN(Cc4ccccn4)CC3)cc2C1 | . | . | . | . | 10.1%
Cc1ccc2nc(CSc3nc(C)ccc3C#N)[nH]c2c1 | 1.03µM* | 2.31µM* | ? | 144.2 | 8.91µM*
COC(=O)c1c(C)oc2ccc(N(C(=O)c3ccncc3)S(=O)(=O)c3cc(C)c(C)cc3C)cc12 | ? | ? | . | -60.1* | 0.0%
CC(C)c1ccc(NC(=S)NCCc2c[nH]c3ccccc23)cc1 | ? | 3.5% | ? | 11.3 | 7.2%
O=C(C(=O)N1CCOCC1)c1cn(Cc2ccccc2Cl)c2ccccc12 | . | . | 3.6% | -38.0 | 8.3%
O=C(CSCc1nc2ccccc2[nH]1)Nc1ccc2ccccc2c1 | -15.9% | 13.1% | ? | -0.1 | 2.7%
CCOC(=O)C1=C(c2ccccc2)NC(SCC(=O)Nc2ccccc2C)=C(C#N)[C@@H]1c1ccco1 | . | 23.1µM* | . | . | .

Assay outcomes: PubChem, National Center for Advancing Translational Sciences (NCATS)
